Among the test systems are NCI-H23 lung; NCI-H226 lung; NCI-H322M lung; HOP-62 NSCLC; NCI-H460 lung; HOP-92 NSCLC; NCI-H522 lung; A549/ATCC NSCLC; 786-0 renal; DU-145 prostate; K-562 leukemia; MALME-3M melanoma; MDA-MB-231 breast; RXF 393 renal; SF-268 CNS; SF-295 CNS; SF-539 CNS; UACC-257 melanoma; M14 melanoma; COLO 205 colon.
Assay in all cases: NCI-60 one-dose screen, 48 h (100 = growth as untreated, 0 = no growth, -100 = all killed)
Holding throughout (conditions): 10 µM unless noted

The structures appear in SMILES notation. “And” between values parts separate entries of the source, which are not always exact repeats. Equal values may be shown once. The panel holds about 83,000 compounds, 20% with a hit somewhere; the sample as a whole holds those more often.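 The test compound was applied at a single concentration to cells in 96-well plates for 48 hours, and percent growth was recorded.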 Values without a mark were called inactive. The source made the active and inactive calls. How the source made its calls: active means growth percent below 10; inactive means the rest.

This is an account of results in PubChem BioAssay (NCI).

On to `CCOC(=O)C1=C(C)N=C2SC=C(c3ccc(F)cc3)N2[C@H]1c1cn(-c2ccccc2)nc1-c1ccc(Cl)cc1`, for which the growth in the experiment with NCI-H23 lung was 102%; in the experiment with NCI-H226 lung, 96.4%; in the experiment on NCI-H322M lung it was 88.6%; in the experiment on HOP-62 NSCLC, 86.8%; in the experiment on NCI-H460 lung, 102%; in the experiment on HOP-92 NSCLC it was 61.6%. Moreover, the growth with NCI-H522 lung is 83.4%; with A549/ATCC NSCLC it was 77.8%; with 786-0 renal, 87.6%; with DU-145 prostate it was 104%; in the experiment with K-562 leukemia it was 102%; in the experiment on MALME-3M melanoma, 100%. Moreover, the growth in the experiment with MDA-MB-231 breast is 88.5%; in the experiment with RXF 393 renal it was 97.1%; with SF-268 CNS, 92.4%; in the experiment with SF-295 CNS, 99%; with SF-539 CNS, 101%; with UACC-257 melanoma, 81.5%. Moreover, the growth in the experiment with M14 melanoma is 98.6%.

As to `N#Cc1c(N)nnn1Cc1cc(=O)oc2ccc(O)cc12`, the growth was 106% in the experiment on NCI-H23 lung; 95.7% in the experiment with NCI-H226 lung; 110% with NCI-H322M lung; 106% in the experiment on HOP-62 NSCLC; 107% in the experiment on NCI-H460 lung; 95.7% with HOP-92 NSCLC. Besides, the growth was 89.6% in the experiment with NCI-H522 lung; 98.7% in the experiment with A549/ATCC NSCLC; 106% with 786-0 renal; 108% in the experiment with DU-145 prostate; 96.1% with K-562 leukemia; 108% in the experiment with MALME-3M melanoma. In addition, the growth in the experiment on MDA-MB-231 breast is 112%; in the experiment with RXF 393 renal it was 98.8%; in the experiment on SF-268 CNS it was 103%; with SF-295 CNS it was 102%; in the experiment on SF-539 CNS it was 104%; with UACC-257 melanoma it was 101%. The growth in the experiment on M14 melanoma was 105%.

Turning to `O=C1/C(=C/c2cn(-c3ccccc3)nc2-c2ccccc2)SC(=S)N1c1ccc(Cl)cc1`, the growth with NCI-H23 lung was 87.5%; with NCI-H226 lung it was 71.2%; in the experiment on NCI-H322M lung, 64.8%; in the experiment with HOP-62 NSCLC it was 52.7%; with NCI-H460 lung, 47.5%; in the experiment with HOP-92 NSCLC it was 43.3%. Besides, the growth is 83.7% in the experiment with NCI-H522 lung; 68.8% with A549/ATCC NSCLC; 85.5% in the experiment with 786-0 renal; 74.6% in the experiment with DU-145 prostate; 63.8% in the experiment on K-562 leukemia; 95.4% in the experiment with MALME-3M melanoma. Moreover, the growth in the experiment on MDA-MB-231 breast was 79.8%; in the experiment with RXF 393 renal it was 88.4%; in the experiment on SF-268 CNS, 62.5%; in the experiment with SF-295 CNS, 44.6%; in the experiment with SF-539 CNS, 84.2%; with UACC-257 melanoma, 89.8%. In addition, the growth in the experiment with M14 melanoma is 65.8%.

For the compound `OCc1cc(CN2CCCCC2)c(O)c2ncccc12`, the growth is 75.8% in the experiment on NCI-H23 lung; 67.5% in the experiment with NCI-H226 lung; 25.9% in the experiment with NCI-H322M lung; 35.8% with HOP-62 NSCLC; 20.7% with NCI-H460 lung; 71.9% with HOP-92 NSCLC. Besides, the growth in the experiment on NCI-H522 lung was 80.7%; in the experiment with A549/ATCC NSCLC, 57.8%; in the experiment on 786-0 renal it was 57.9%; in the experiment with DU-145 prostate it was 49.5%; in the experiment on K-562 leukemia it was 55.5%; in the experiment with MALME-3M melanoma, 62.8%. Besides, the growth with MDA-MB-231 breast was 49.5%; in the experiment on RXF 393 renal, 73.8%; in the experiment with SF-268 CNS, 48.2%; in the experiment on SF-295 CNS, 60.6%; with SF-539 CNS it was 54%; in the experiment with UACC-257 melanoma, 77.8%. Besides, the growth in the experiment with M14 melanoma was 36.2%.

On to `COc1ccc(CCNC(=O)COc2cc3c(Nc4ccc(F)c(Cl)c4)ncnc3cc2OC)cc1OC`, for which the growth with NCI-H23 lung was 92.5%; in the experiment with NCI-H226 lung it was 98.5%; in the experiment on NCI-H322M lung, 27.3%; with HOP-62 NSCLC, 95.7%; with NCI-H460 lung it was 95.7%; in the experiment with HOP-92 NSCLC, 87.9%. The growth with NCI-H522 lung was 70.2%; in the experiment on A549/ATCC NSCLC, 84.8%; in the experiment with 786-0 renal, 89.4%; in the experiment on DU-145 prostate, 58%; in the experiment on K-562 leukemia, 112%; with MALME-3M melanoma it was 86.9%. The growth is 94.4% with MDA-MB-231 breast; 96% in the experiment on RXF 393 renal; 85.7% in the experiment on SF-268 CNS; 98.1% with SF-295 CNS; 103% in the experiment with SF-539 CNS; 110% in the experiment on UACC-257 melanoma. Also, in the experiment with M14 melanoma, the growth is 101%.

As to `Cc1ccc2c(c1)C(C)Cc1c(ncnc1-n1cnc3cc(C)ccc31)N2C` (stereo unspecified), the growth with NCI-H23 lung was 34%; in the experiment on NCI-H226 lung, 47.4%; in the experiment with NCI-H322M lung, 63.5%; in the experiment on HOP-62 NSCLC it was 27.6%; with NCI-H460 lung, 3.51% (active); in the experiment on HOP-92 NSCLC it was 10.4%. Moreover, the growth was -30% (active) in the experiment on NCI-H522 lung; 10.7% in the experiment on 786-0 renal; -51.2% (active) with COLO 205 colon; 10.9% in the experiment with DU-145 prostate; 6.54% (active) in the experiment with K-562 leukemia; 76.9% with MALME-3M melanoma. Besides, the growth in the experiment on MDA-MB-231 breast was 38.5%; with RXF 393 renal, 21.3%; with SF-268 CNS, 25.6%; in the experiment with SF-295 CNS it was 2.2% (active); in the experiment with SF-539 CNS, 16.8%; in the experiment on UACC-257 melanoma it was 25.6%.

On to `Cn1cc(-c2nc3c(F)cc4[nH]ncc4c3c3c2CCCC3)c(C(F)F)n1`, for which the growth is 66.9% in the experiment with NCI-H23 lung; 62.2% with NCI-H226 lung; 66.2% with NCI-H322M lung; 57.3% with HOP-62 NSCLC; 62.3% in the experiment on NCI-H460 lung; 8.14% (active) in the experiment with HOP-92 NSCLC. The growth was 26.9% with NCI-H522 lung; 58.1% with A549/ATCC NSCLC; 63.9% in the experiment on 786-0 renal; 78.7% with DU-145 prostate; 26% in the experiment on K-562 leukemia; 77.1% with MALME-3M melanoma. Also, the growth in the experiment with MDA-MB-231 breast is 60.2%; with RXF 393 renal, 55%; in the experiment with SF-268 CNS it was 61.7%; with SF-295 CNS, 64.7%; in the experiment with SF-539 CNS, 62.3%; in the experiment with UACC-257 melanoma, 90.5%. Also, in the experiment on M14 melanoma, the growth was 53.4%.

For the compound `O=C(/C=C/c1ccccc1)c1cccs1`, the growth was 94.1% and 105% with NCI-H23 lung; 103% in the experiment with NCI-H226 lung; 106% with NCI-H322M lung; 98.7% and 114% in the experiment on HOP-62 NSCLC; 93.3% and 109% with NCI-H460 lung; 79.3% with HOP-92 NSCLC. For the same compound, the growth is 73.6% and 94.2% in the experiment on NCI-H522 lung; 93.9% and 94.3% with A549/ATCC NSCLC; 89.5% and 94.2% in the experiment with 786-0 renal; 97.8% and 93.1% in the experiment with DU-145 prostate; 106% and 71.2% with K-562 leukemia; 119% in the experiment with MALME-3M melanoma. In addition, the growth in the experiment on MDA-MB-231 breast is 111% and 109%; with RXF 393 renal, 106% and 102%; in the experiment with SF-268 CNS, 98.4% and 98.3%; in the experiment with SF-295 CNS it was 97.7% and 95.1%; in the experiment on SF-539 CNS, 105% and 111%; in the experiment on UACC-257 melanoma it was 96.3% and 106%. The growth in the experiment on M14 melanoma was 98.1% and 112%.
